{
  "source": "PubChem BioAssay AID720633",
  "about": "(The Scripps Research Institute Molecular Screening Center, 2013)",
  "note": "Some of the results follow. Unmarked numbers belong to inactive results.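 How the source made its calls: active means inhibition above the cutoff, the mean of compounds lying between the control bounds plus 3 SD of those compounds (cut at about 17% in these data); inactive means the rest.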",
  "data": [
    {"molecular_target": "Fibrinogen beta chain (Homo sapiens) (UniProt P02675)", "sequence (P02675 whole entry, looked up)": "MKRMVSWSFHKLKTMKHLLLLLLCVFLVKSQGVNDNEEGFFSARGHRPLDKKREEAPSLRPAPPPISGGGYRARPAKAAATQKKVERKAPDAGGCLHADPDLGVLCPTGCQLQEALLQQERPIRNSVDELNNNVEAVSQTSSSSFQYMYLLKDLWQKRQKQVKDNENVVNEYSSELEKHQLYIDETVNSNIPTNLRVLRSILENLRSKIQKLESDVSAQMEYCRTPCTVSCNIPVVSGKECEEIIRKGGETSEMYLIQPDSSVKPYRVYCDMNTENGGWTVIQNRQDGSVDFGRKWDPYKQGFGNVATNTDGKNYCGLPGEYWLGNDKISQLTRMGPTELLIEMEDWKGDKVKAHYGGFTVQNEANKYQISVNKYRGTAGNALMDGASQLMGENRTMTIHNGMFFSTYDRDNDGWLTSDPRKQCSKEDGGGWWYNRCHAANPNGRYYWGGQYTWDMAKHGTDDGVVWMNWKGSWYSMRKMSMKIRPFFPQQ", "experiment": "fibrin DD(E) probe displacement, second cyclic peptide – biochemical, fluorescence polarization, human fibrin, counter-screen for fibrin DD(E)-Tn7 binding project, confirmation (AID 720633);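 further: 0% = median of compound sample wells and 100% = excess unlabeled Aha-Tn7 peptide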", "conditions": "TRITC-Tn7 probe displacement, at 8.3 µM, active compounds read high", "units": {"inhibition": "%"}, "values": [
      {"smiles": "Cc1nn(C)cc1N1C(=O)c2cccc3c(N)ccc(c23)C1=O", "inhibition": 1.67},
      {"smiles": "Cc1cc2nc3c(=O)[nH]c(=O)nc-3n(C[C@H](O)[C@H](O)[C@H](O)CO)c2cc1C", "inhibition": 12.4},
      {"smiles": "COc1ccc(N=Nc2c(-c3ccc(OC)cc3)[nH]oc2=O)cc1", "inhibition": -6.55},
      {"smiles": "C#CCNc1ccc(C(=O)OCC)cc1", "inhibition": 4.2},
      {"smiles": "COc1ccc(-c2nc(CCNC(=O)c3ccc(Br)o3)cs2)cc1", "inhibition": -3.63},
      {"smiles": "c1cc(-c2nn[nH]n2)ccc1CN1CCCCC1", "inhibition": -9.04},
      {"smiles": "O=C(NCc1ccccc1)c1cccc(NC(=O)C2CCCCC2)c1", "inhibition": 0.56}
    ]}
  ]
}
